Data on 38 molecules can be found in PubChem BioAssay (NCI).

This is part of a sample that, as a whole, favours compounds with a hit. Of some 83,000 tested, about 20% had one in any assay.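 Plates (96-well) were seeded with cells, treated with compound at one concentration, and incubated for 48 hours before percent growth was determined.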 A number with no mark means an inactive call. The source made the active and inactive calls. Rule for the calls: active = growth percent below 10; inactive = the rest.

For the assay, the system named is SNB-75 CNS. Kind of assay: NCI-60 one-dose screen, 48 h (100 = growth as untreated, 0 = no growth, -100 = all killed). The note with it: 10 µM unless noted.
On to `O=C(O)CSCC(=O)Nc1cc(C(F)(F)F)ccc1Cl`, for which the growth was 125%.

`N=C(N)c1nn(C2OC(CO)C(O)C2O)c2nc[nH]c(=O)c12` (stereo not drawn): the growth is 9.13% (active).

`CC(C)C(=O)OCCOc1ccc(C(C)(C)C)cc1`: the growth is 94.1%.

As for `OCCNc1ccccc1`, the growth was 91.3%.

`C/C(=N\Nc1ccc([N+](=O)[O-])cc1[N+](=O)[O-])c1ccc(Br)cc1`: the growth is 104%.

For the molecule `O=C(Oc1ccccc1Cl)c1ccc(Cl)cc1Cl`, the growth was 91.8%.

As for `C=C(C)COc1ccc(C(C)(C)C)cc1`, the growth is 94%.

With `CCC(C)c1c(N)n(S(=O)(=O)c2ccc(C)cc2)oc1=O` (stereo not drawn), the growth was 88.9%.

Consider `Nc1ccn(C2CC(N)C(CO)O2)c(=O)n1` (stereo not drawn), for which the growth is 77.6%.

Regarding `CN(CCCN(C)CCC1CCCCC1)CCC1CCCCC1`, the growth was -0.933% (active).

Regarding `O=S(Cc1ccccc1)/C(=C/NC(=S)Nc1cc(Cl)ccc1Cl)c1ccccc1` (stereo not drawn), the growth was 89.9%.

Turning to `Cc1c(Cl)cccc1N=C=S`, the growth was 70.6%.

`CCCC1OC(c2ccco2)OCC1CC` (stereo not drawn): the growth was 84.2%.

Turning to `CN1CCCN(C(c2ccccc2)c2ccc(Br)cc2)CC1` (stereo not drawn), the growth is 38.5%.

For the molecule `OCCOc1ccc(-c2cc(-c3ccccn3)nc(-c3ccccn3)c2)cc1`, the growth is 24.1%.

Turning to `O=C(Nc1cccc(Cl)c1)c1ccc(Cl)cc1Cl`, the growth is 84.7%.

In the case of `CC(=O)Oc1c(Cl)cccc1-c1ccccc1`, the growth is 103%.

`C/C=C/C1OCC(CC)C(CCC)O1` (stereo not drawn): the growth was 90.2%.

`COc1cccc(C(=O)O)c1OC`: the growth was 90.8%.

`CC(C)C1CCC(C)C(O)C1` (stereo not drawn): the growth is 91.1%.

As to `COc1cc(CC#N)c([N+](=O)[O-])cc1OC`, the growth was 107%.

Turning to `CCCNS(=O)(=O)c1ccc(Cl)cc1`, the growth is 93.4%.

As to `CCOC(=O)/C(C)=C\c1ccc(OC)c(OC)c1`, the growth is 92.9%.

For `O=C(NCc1ccccc1)c1cccc([N+](=O)[O-])c1`, the growth was 101%.

On to `OCCc1ccc(Cl)cc1`, for which the growth was 86.5%.

Regarding `C/C(=N\O)c1ccccn1`, the growth is 96.9%.

For `CC1(C)OC(=O)CC1=O`, the growth is 93.5%.

For the molecule `O=C1C=Cc2ccccc2/C1=C/c1[nH]c(=O)[nH]c1O`, the growth is 31.9%.

`Nc1ncnc2c1ncn2C1OC(CO)C2OC21` (stereo not drawn): the growth was 106%.

`C=CCS(C)(=O)=O`: the growth is 94.1%.

As for `Cc1ccc(C2CCCCC2)cc1Br`, the growth was 98.4%.

As to `Cc1ccc2[nH]c3ccccc3c2c1`, the growth is 98.4%.

On to `Cc1ccc(/C=N/NC(N)=S)s1`, for which the growth is 91.2%.

On to `O=S(=O)(O)c1cccnc1`, for which the growth is 79.5%.

In the case of `O=C(O)c1ccccc1Cc1ccc2c(c1)CCCC2`, the growth was 87.2%.

Turning to `Nc1cc(F)ccc1[N+](=O)[O-]`, the growth is 85.9%.

For the molecule `CCOc1ccc(C(=O)O)cc1`, the growth was 89.2%.

On to `CCCCOC(=O)c1ccccc1O`, for which the growth is 85.9%.
